Among all 33,000 compounds or so, about 40 (0.1%) were called active. No stated cut-off is given here; in the data, active means z-score below about -3; inactive means the rest. The list comes from a sample in which actives are over-represented; it also holds similar structures and randomly drawn compounds.
test: inhibitors of measles virus growth in cells, primary screen, measles RdRp inhibitor project, cell-based, single point, HTS (AID 745); settings: infected Vero cells, GFP fluorescence, 64 h; stronger effect = lower value

z-score, inactive:
Cc1ccc(C(=O)CC2(O)C(=O)N(C(C)C)c3ccccc32)c(C)c1 (stereo not given) -0.29
O=C(Nc1c2c(nn1-c1ccc(F)cc1)CS(=O)(=O)C2)c1ccccc1Cl -1.44
CCn1cc(C(=O)NCCCN2CCCCCC2)c2cc(OC)c(OC)cc2c1=O -0.6
Cc1ccc(S(=O)(=O)N2N=C(c3ccccc3)CC2c2ccccc2Cl)cc1 (stereo not given) 0.52
CC(C)(C)c1nnc(Nc2ccc3c(c2)OCO3)[nH]c1=O -0.67
CCCCSc1nnc2c(n1)OC(c1ccc3c(c1)OCO3)N(C(C)=O)c1ccccc1-2 (stereo not given) 0.17
CC(C)(C)c1ccc(C(=O)Nc2ccc(N3CCOCC3)c(Cl)c2)cc1 -1.1
Cc1cccc(C)c1NC(=O)CSc1ccc([N+](=O)[O-])cn1 0.01
CCOC(=O)c1cnc2ccc(Cl)cc2c1Nc1ccc2c(c1)OCCO2 -0.29
O=C(NCCN1CCOCC1)c1cc(Sc2cccc(Cl)c2)nc2ccccc12 0.36
O=C(Cc1c(C(=O)O)[nH]c2ccc(Cl)cc12)NCc1ccc2c(c1)OCO2 1.5
O=C(Nc1ncnc2sc3c(c12)CCCC3)c1ccccc1 0.41
O=P(Cc1cccc(CP(=O)(c2ccccc2)c2ccccc2)n1)(c1ccccc1)c1ccccc1 -1.8
COCCOC(=O)C1=C(C)NC(=O)NC1c1ccc(Br)s1 (stereo not given) -0.55
COc1ccc(C2C(C(=O)Nc3ccc(Br)cc3C)c3ccccc3C(=O)N2C)cc1 (stereo not given) -0.56
O=C(Nc1ccccc1-c1nc2ccccc2s1)c1ccc(S(=O)(=O)N2CCCCCC2)cc1 0.69
CC1Cc2nc(SCC(=O)Nc3cccc(Cl)c3)n(C)c(=O)c2S1 (stereo not given) 0
Cc1ccc(Cl)cc1N1CCN(C(=O)CCCn2c(=S)[nH]c3cc4c(cc3c2=O)OCO4)CC1 1.87
Cc1ccc(CNC(=O)CCNC(=O)Cn2ccc3ccccc3c2=O)cc1 -0.31
CC1(C)CC(=O)C2=C(C1)OC1=C(C(=O)CC(C)(C)C1)C2c1ccccc1C(=O)O 0.12
Cc1cc(C)cc(NC(=O)C(C)N(c2ccccc2)S(C)(=O)=O)c1 (stereo not given) 0.11
O=C(c1oc(=O)c2ccccc2c1-c1ccccc1)N1CCc2ccccc21 0.81
COc1ccc(OC)c(C=Nc2oc(-c3ccccc3)c(-c3ccccc3)c2C#N)c1 -1
CCNS(=O)(=O)c1cc(-c2nnc(Nc3cccc(C(F)(F)F)c3)c3ccccc23)ccc1C -0.06
O=C(Nc1ccc(Cl)cn1)c1ccc(-c2ccc(Cl)cc2)o1 -0.31
Cc1ccc2nc(N3CCC(C(=O)NC4CCCCC4)CC3)[nH]c2c1 3.44
O=C1NCCCCC1Nc1ccc(N2C(=O)CCCC2=O)cc1[N+](=O)[O-] (stereo not given) -1.9
Clc1ccc(-c2ncnn2-c2cccc(Cl)c2)cc1 -0.25
COc1cc(NC(=O)c2noc3c2CCCCC3)c(OC)cc1Cl -0.93
Cc1cc(C)cc(-n2nc3c(c2NC(=O)CCCCl)CSC3)c1 -0.91
O=C1C2C3C=CC(C3)C2C(=O)N1c1ccc(Nc2ccc3c(c2)CCC3)c([N+](=O)[O-])c1 (stereo not given) -1.35
Cc1noc(NS(=O)(=O)c2ccc(NC(=O)c3cccc(Br)c3)cc2)c1C 0.43
N=C1N=C(N)C(Cc2ccccc2)S1 (stereo not given) -0.59
CCOc1ccccc1NC(=O)c1sc2ncnc(N3CCCCC3C)c2c1C (stereo not given) 1.12
COC(=O)c1c(NC(=O)Cn2cnc([N+](=O)[O-])n2)sc2c1CCCC2 -0.06
CCC(NS(=O)(=O)c1ccc(Oc2ccc([N+](=O)[O-])cc2)cc1)C12CC3CC(CC(C3)C1)C2 (stereo not given) -1.36
Nc1c(C(=O)Nc2ccc(Br)cc2)sc2nc3c(c(-c4ccco4)c12)CCCCC3 -0.89
COCCNC(=O)c1ccc(N2CC3CC(C2)c2cccc(=O)n2C3)c(NC(=O)c2cc3ccccc3oc2=O)c1 (stereo not given) 0.89
CC(=O)Nc1cc(C(=O)N(C)CCC#N)ccc1Sc1ccc(Cl)cc1 -1.08
COc1cccc(NC(=O)Cn2cc(C(=O)C(F)(F)F)c3ccccc32)c1 -0.44
COc1ccc(NC(=O)CN(c2cc(C(F)(F)F)ccc2Cl)S(=O)(=O)c2ccccc2)cc1 -0.33
Cc1ccc(C2NC(=O)c3c(sc4c3CCCC4)N2)c(O)c1 (stereo not given) -1.13
CCOc1ccc(C(=O)Nc2ccc3nn(-c4ccc(OC)cc4)nc3c2)cc1Cl 0.27
CC(C)c1ccc(NS(=O)(=O)c2ccc3[nH]cc(C(=O)NC4CCCC4)c(=O)c3c2)cc1 -2.24
Cc1ccc(S(=O)(=O)N2CCCCCC2)cc1C(=O)Nc1ccc(Br)cc1 -0.48
O=C(c1ccc(-n2c(=S)[nH]c3ccccc3c2=O)cc1)N1CCN(C2CCCCC2)CC1 -0.06
COC(=O)c1sc(=S)n(-c2ccc(OC)c(Cl)c2)c1N 0.31
Cc1ccccc1C(=O)Nc1cccc(F)c1 1.39
COc1ccc(C=NCCC2(c3ccc(OC)cc3)CCOC(C)(C)C2)cc1 (stereo not given) -0.17
CCCCN(C)Cc1c(O)ccc2c(=O)c(Oc3ccc(CC)cc3)c(C(F)(F)F)oc12 -0.69
CCOc1ccc(-c2cc(C(=O)N3CCN(Cc4ccc5c(c4)OCO5)CC3)c3ccccc3n2)cc1 0.33
CC(=O)c1cccc(NC(=O)c2ccccc2C(=O)O)c1 -0.2
O=C(Nc1ccc(Oc2ccccc2)cc1)c1cn(-c2ccc(Cl)cc2)c(=O)c2ccccc12 -0.93
O=C(CCCn1c(=O)[nH]c2cc(Cl)ccc2c1=O)NCCc1c[nH]c2ccccc12 -0.02
COC(=O)Cn1c(=O)n(-c2ccccc2)c(=O)n1CC(=O)OC 1.19
CCn1cc(C(=O)Nc2cc(Cl)ccc2OC)c(=O)c2ccc(C)nc21 0.75
CC(C)Sc1oc(-c2ccc(F)cc2)nc1S(=O)(=O)c1ccc(Cl)cc1 -1.46
COc1ccc(C=Cc2nc3ccccc3[nH]2)cc1 -0.15
C=CCOC(=O)C1=C(C)N=C2SCCC(=O)N2C1c1ccc(Br)cc1 (stereo not given) -1.08
Cc1ccc(-c2cc3nc(C)cc(C(F)(F)F)n3n2)cc1 -0.75
Cn1c(=O)c(Cl)c(O)c2ccccc21 0.2
CCCC12CN3CC(C)(CN(C1)C3c1ccccc1Cl)C2=O (stereo not given) -0.48
COc1ccc(OC)c(NC(=O)c2c(NCc3ccc(C)o3)sc3c2CCC3)c1 -1.95
O=C(CN1C(=O)c2cccc3cccc1c23)N1CCCCCC1 0.09
CCCCCCn1c(SCC(=O)c2ccccc2)nc2c1c(=O)[nH]c(=O)n2C -0.58
CN(C)c1ccc(C(O)(c2ccccc2)c2ccccc2)cc1 -0.51
CC(C)c1ccccc1NC(=O)c1ccccc1 0.08
Cc1ccc(C)c(OCCc2c(C)n[nH]c2C)c1 0
Cc1cc(C)cc(NC(=O)CCCn2c(=S)[nH]c3ccccc3c2=O)c1 -1.99
COc1cc(CNc2ccc3[nH]c(=O)[nH]c3c2)ccc1OCc1cccs1 -1.62
CN1CCN(C(=O)c2cnn3c(C(F)(F)F)cc(-c4ccc(Br)cc4)nc23)CC1 -0.34
Cc1onc(-c2ccccc2)c1C(=O)N1CCN(c2ccc(OCc3ccccc3)cc2)CC1 -0.43
Nc1nnc2c(n1)-c1ccccc1C2=O 0.84
O=C(CSc1nc2c(cnn2-c2ccc(F)cc2)c(=O)[nH]1)N1CCCCCC1 -0.88
Cc1ccc(-n2c(SCC(=O)OCc3ccccc3)nc3c(c2=O)SCC3)cc1 -1
COc1ccc(OC)c2[nH]c(=O)c(CCNC(=O)c3ccccc3I)cc12 -0.19
CCOc1ccc(C(=O)Nc2cccc(-c3nc4cc(C)ccc4o3)c2)cc1Br -0.49
Cc1ccc(Sc2c(C)nn(C(C)(C)C)c2OC(=O)C2CCCC2)cc1 -0.01
Cc1ccc(-n2nc3c(c2NC(=O)c2ccccc2F)CS(=O)(=O)C3)c(C)c1 -0.44
CN(C(=O)CCn1c(=S)oc2ccccc21)C1CCCCC1 -2.69
COc1cccc(C(=O)Nc2ccc3nc(N4CCCCC4)cc(C)c3c2)c1 -0.1
COc1ccc(-n2cnc3cc(C(=O)NC4CCCC4)ccc32)cc1 -0.86
COc1ccc(-c2nc3ccccc3n2Cc2ccccc2)cc1OC 0.26
O=C1C(=O)N(c2nccs2)C(c2ccccc2Cl)/C1=C(\O)c1ccc(F)cc1 (stereo not given) 1.65
Cc1ccc(CNC(=O)CCSCc2cccc(Cl)c2)cc1 -0.79
COc1cc(C(=O)Nc2ccc(C(C)=O)cc2)cc(OC)c1OC 0.14
Cc1cc(N2C(=O)c3ccccc3C2=O)ccc1Br -1.04
CCC(=O)Nc1cccc(-c2nc3ncccc3o2)c1 0.77
Cn1c(=O)c(=O)n(C)c2cc(S(=O)(=O)N3CCCc4ccccc43)ccc21 -0.1
Fc1ccccc1CSc1nc(NCC2CCCO2)c2ccccc2n1 (stereo not given) -1.9
